# Screening data: PubChem, several laboratories
# Mcl1-Bid inh: disrupts binding of human Mcl-1 to Bid peptide; 0.97% of 220,000 active; TR-FRET Mcl-1/Bid-Dy647 peptide binding, 1536-well; Q07820; inhibition, % at 21.7 µM; AID 1021;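 active = compounds that cut the binding signal by more than half at the single screening dose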;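 also: His-tagged Mcl-1 with europium anti-His antibody binding Bid BH3 peptide; 0% = Mcl-1 plus peptide wells and 100% = peptide-only wells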
# Mcl1-Noxa inh: disrupts binding of human Mcl-1 to Noxa peptide | AID 1022 | 1.5% of 220,000 active | Q07820 | inhibition, % at 21.7 µM | TR-FRET Mcl-1/Noxa peptide binding, 2 h;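 active = compounds that cut the protein-peptide binding signal by more than 50% relative to plate controls in a single-dose test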;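 also: His-tagged Mcl-1 with rhodamine Noxa BH3 peptide and terbium anti-His antibody; 0% = Mcl-1 plus Noxa peptide wells and 100% = peptide-only wells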
# Mcl-1 Bim block: human Bim-Mcl-1 interaction inhibition. Q07820. Bead-based flow cytometry, Bim peptide-Mcl-1 binding. inhibition, % at 10 µM. 0.1% of 190,000 active. AID 1009; in the data active = inhibition above about 40%;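 also: 0% = no compound tracer wells and 100% = peptide blocker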
# 14-3-3 Bad inh: disrupts binding of bovine 14-3-3 zeta to phospho-Bad peptide | P63103 | TR-FRET 14-3-3zeta/Dy647-pBad peptide displacement, 1 h | 0.71% of 220,000 active | inhibition, % at 21.7 µM;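 active = inhibition above about 70%, limit read from the data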;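 also: 0% = full 14-3-3 plus peptide FRET controls and 100% = background without 14-3-3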
# MCL1-BIM inh: inhibitors of human MCL1 binding to BIM-BH3 peptide | inhibition, % at 10.9 µM | 0.68% of 320,000 active | Q07820 | GST-MCL1 / FITC-Bim-BH3 fluorescence polarization | AID 2057;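 active = inhibition above the mean inhibition of all tested compounds plus 3 SD, set per campaign, cut at about 40% in these data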;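 also: 0% = DMSO wells and 100% = unlabeled Bim-BH3 peptide control; higher means more loss of mP so more displacement of Bim peptide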
# Bcl-xL conf: Bcl-xL (human) inhibition, MCL1 counter-screen confirmation. AID 2166. GST-Bcl-xL / FITC-Bim BH3 peptide FP binding. inhibition, % at 10.9 µM. shares compounds with MCL1-BIM inh. 54% of 1,700 active;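 active = inhibition above a cutoff equal to the mean inhibition of all tested compounds plus 3 SD, cut at about 30% in these data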;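 also: 0% = DMSO wells and 100% = unlabeled Bim BH3 control peptide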
# Target sequence (Q07817 whole entry, looked up): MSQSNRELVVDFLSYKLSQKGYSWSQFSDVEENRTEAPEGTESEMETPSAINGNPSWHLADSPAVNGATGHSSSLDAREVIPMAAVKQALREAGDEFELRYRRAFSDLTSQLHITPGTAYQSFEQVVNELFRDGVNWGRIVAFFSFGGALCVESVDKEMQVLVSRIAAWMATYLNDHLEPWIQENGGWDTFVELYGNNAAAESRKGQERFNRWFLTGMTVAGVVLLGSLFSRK
# MCL1 BIM confirm: confirmation of human MCL1 and BIM-BH3 interaction inhibitors. 61% of 1,700 active. GST-MCL1 / FITC-Bim-BH3 fluorescence polarization. inhibition, % at 10.9 µM. shares compounds with MCL1-BIM inh. AID 2168;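 active = inhibition above the average of all tested compounds plus 3 SD, cut at about 40% in these data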;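 also: 0% = DMSO wells and 100% = unlabeled Bim-BH3 control peptide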
# The depositor's hits bear a star; x = no result shown; + = active, no number. This is a sample that favours compounds with a hit; in the whole collection about 2.5% have one here.
SMILES,Mcl1-Bid inh,Mcl1-Noxa inh,Mcl-1 Bim block,14-3-3 Bad inh,MCL1-BIM inh,Bcl-xL conf,MCL1 BIM confirm
Cc1ccc(O)c(Nc2nc(-c3ccccc3)nc3ccccc23)c1,x,x,x,x,2,x,x
CCOC(=O)/C(C#N)=C\c1ccc(O)c(OC)c1,-36,22,2,1,-2,x,x
CCOC(=O)C1C(c2ccc3c(c2)OCO3)NC(=O)NC1(O)C(F)(F)F (configuration not stated),-6,-2,-1,1,55*,1,-3
N=c1c(C(=O)NCc2ccco2)cc2c(=O)n3ccccc3nc2n1C1CCCC1,x,x,x,x,63*,157*,194*
COc1ccc(-c2csc(NC(=S)NC(=O)c3cccs3)n2)cc1Br,3,15,x,-4,1,x,x
O=C(C[n+]1ccsc1)c1ccccc1,-42,4,-3,-9,6,x,x
CC1(C)CNc2cc(N)ccc2S1,-66,20,1,-4,66*,32*,43*
CCNc1c2c3c(cccc3n(C)c1=O)C(=O)c1ccccc1-2,-13,-134,9,-22,+,+,+
O=C(N/N=C/c1ccoc1)c1cc(O)cc(O)c1,x,x,x,x,43*,25,56*
O=C(O)c1cc([N+](=O)[O-])c(Sc2nc3ccccc3[nH]2)c([N+](=O)[O-])c1,x,x,x,x,-3,x,x
O=c1oc2ccccc2c2oc3cc(O)c(O)cc3c12,-95,98*,x,15,71*,34*,74*
O=C1/C(=C/c2ccc([N+](=O)[O-])cc2)C=C(c2ccccc2)N1c1ccccc1,-6,3,-1,0,-13,x,x
O=C(CCC1N=C2c3ccccc3N=C(SCc3ccccc3Cl)N2C1=O)NCc1ccco1 (configuration not stated),-13,27,-2,-1,11,x,x
CC(C)Sc1nc(N2CCOCC2)c2c(c1C#N)CC(C)(C)N(C)C2,-14,14,0,-8,50*,22,36
COc1ccc(CCNS(=O)(=O)c2ccc3c(c2)CCN3C(=O)CCC(=O)O)cc1OC,-28,-3,0,2,-11,x,x
CCOC(=O)C1=C(O)/C(=C/c2cn(CC(=O)NCC3CCCO3)c3ccccc23)SC1=Nc1ccc(C)cc1 (configuration not stated),x,x,x,x,77*,109*,109*
O=C(O)c1ccc2c(c1)[C@@H]1C=CC[C@@H]1[C@H](c1ccccn1)N2,x,x,x,x,86*,50*,85*
O=C(N/N=C/c1ccncc1)c1cccc(S(=O)(=O)Nc2ccc(Cl)cc2)c1,79*,3,x,40,52*,-1,74*
COc1ccc(OC)c2[nH]c(=O)c(CCNS(=O)(=O)c3ccc(Cl)cc3)cc12,-9,11,-2,-3,44*,6,3
Cc1ccc(-c2noc(CCC(=O)NCCN3CCOCC3)n2)cc1,-4,4,-2,12,-1,x,x
Cc1ccc2nc3c(cc(C(=O)NCc4ccco4)c(=N)n3Cc3ccco3)c(=O)n2c1,-31,22,-1,-10,58*,13,7
COc1ccccc1CCN=C(N)NS(=O)(=O)c1cccs1,-15,-3,0,0,5,x,x
CCOC(=O)c1c(-c2ccc(C)o2)csc1NC(=O)CSc1nncs1,-23,24,-2,-17,13,x,x
Nc1ncc(-c2ccccc2)c(-c2ccc(O)cc2O)n1,x,x,x,x,51*,14,16
COc1ccccc1C(=O)Oc1ccc2c(c1)O/C(=C\c1ccncc1)C2=O,8,23,14,37,142*,32*,52*
CCOc1ccc(NC(=O)Cn2nnc(-c3ccccc3NC(=O)C3CC3)n2)cc1,-7,-5,0,-4,1,x,x
O=C(NC(=S)Nc1ccccn1)c1ccc(-c2ccccc2)cc1,x,x,x,x,11,x,x
